# Source: article PMC5540273 (PLoS ONE, 2017)
# System: WNK3
# Conditions: concentration: 1 μM, replicates: in singlicate; n = 1
# 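Also: KINOMEscan kinase panel screen.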
row,SMILES,%Inh
1,COC(=O)c1c(-c2ccccc2)c2cc(Br)ccc2c(=O)n1Cc1ccc(NC(=O)CCC(=O)O)cc1,0%
2,Cc1nc(N(C)[C@H]2CN(C(=O)CC#N)CC[C@H]2C)c2cc[nH]c2n1,0%
3,COc1cc2ncn(-c3cc(OCc4ccncc4)c(C(N)=O)s3)c2cc1OC [GSK336313],10%
4,CCC(=O)c1c(-c2ccccc2)c2cc(Cl)ccc2c(=O)n1Cc1cc(S(C)(=O)=O)n(CC(N)=O)n1,0%
5,CCS(=O)c1ccc(-c2coc3ccc(-c4nnc(C)o4)cc23)cc1 (centres unmarked),0%
6,COc1ccc(-c2cc3c(C)nc(N)nc3n([C@H]3CC[C@H](OCCO)CC3)c2=O)cn1,0%
7,CC(C)(C)c1ccc(C(=O)Nc2cn3cc(-c4ccccc4)ccc3n2)cc1,0%
8,COc1cc(Nc2nccc(N3CCC(NC(=O)C4COc5ccccc5O4)C3)n2)cc(OC)c1OC (centres unmarked) [GSK1379761],46%
9,CN1C(=O)C(Nc2ccccc2)=C(c2ccccc2)C1=O [SB-300079],33%
10,COc1ccc(-n2cnc3c(N)ncnc32)cc1 [SKF-97236],0%
11,CCc1ccc(-c2ccc3c(c2)-c2nn(C)cc2S(=O)(=O)N3C)cc1,0%
12,Cc1ccc(Oc2ccc(Nc3ncnc4cc[nH]c34)cc2C)cn1,10%
13,O=C(Nc1n[nH]c2nc(-c3ccccc3)c(Br)cc12)C1CC1 [SB-708998],9%
14,Cc1ccccc1COc1cc(-n2cnc3cc(Cl)ccc32)sc1C(N)=O [GW813349],6%
15,COc1cc(OC)cc(-c2cc3cnc(N)nc3nc2NC(=O)NC(C)(C)C)c1,0%
16,COc1cc(Nc2nccc(N3CCC(NC(=O)C(C)c4ccc(Cl)cc4)C3)n2)cc(OC)c1OC (centres unmarked) [GSK1379757],15%
17,CCCC(=O)Nc1n[nH]c2ncc(-c3cccc4ccccc34)cc12 [SB-642057],0%
18,COc1ccc(-c2coc3ccc(-c4nnc(SCc5cccc(C#N)c5)o4)cc23)cc1,0%
19,Cc1nnc(-c2ccc3ncn(-c4ccc(S(C)=O)cc4)c3c2)o1 (centres unmarked),0%
20,O=C1NC(=O)C(c2ccccc2)=C1Nc1cccc(O)c1 [SB-390534],0%
21,Nc1ncnc2c1ncn2-c1cccc2ccccc12 [SKF-97184],29%
22,COc1ccc(Nc2nccc(N3CCC(NS(=O)(=O)c4ccc(NC(C)=O)cc4)C3)n2)cc1 (centres unmarked) [GSK1379729],0%
23,COc1cc2ncn(-c3cc(OCc4ccc(S(C)(=O)=O)cc4)c(C(N)=O)s3)c2cc1OC [GW869979],0%

# System: WNK4
# Conditions: concentration: 1 μM, replicates: in singlicate; n = 1
row,SMILES,%Inh
1,O=C(NCCNc1ccnc(Nc2ccc(F)cc2)n1)Nc1ccc2c(c1)OCO2 [GSK1379882],12%
2,O=C(NCc1cccs1)c1cc(C(=O)c2c(Cl)cccc2Cl)c[nH]1 [GW823670],0%
3,Cc1ccc(-c2ccc3c(ccc4sc5c(c43)NC[C@@H](C)N=C5N(C)C)n2)cn1,0%
4,Cc1cc(Nc2nc(-c3cccc(C)n3)nc3ccccc23)ccn1 [GW872411],0%
5,Nc1nc(-c2ccccc2F)c(-c2ccnc3ccccc23)s1 [GW560459],48%
6,COc1ccc(-c2cc3c(C)nc(N)nc3n([C@H]3CC[C@H](O)CC3)c2=O)cn1,18%
7,OCCCNc1nccc(-c2c(-c3cccc(C(F)(F)F)c3)nn3cc(C(F)(F)F)ccc23)n1 [GW630813],85%
8,CN(C)c1cc(-c2ccc3c(N)n[nH]c3c2)nc(N)n1 [GSK2219329],32%
9,Cl.c1ccc(Cn2cnc3cc(Nc4ncnc5ccccc45)ccc32)cc1 [GW272142],44%
10,Cc1cccc(-c2cc(-c3c[nH]nc3-c3ccccn3)ccn2)c1 [GW679395],38%
11,CCC(=O)c1c(-c2ccccc2)c2cc(Cl)ccc2c(=O)n1Cc1cc(S(C)(=O)=O)n(CCC(C)(C)O)n1,25%
12,Cc1nnc(-c2ccc(C)c(-c3ccc(C(=O)O)cc3)c2)o1 [GW608005],0%
13,COc1cc2nccc(Nc3ccc(OCc4ccc(NC(C)=O)cc4)cc3)c2cc1OC.Cl [GW440135],0%
14,COC(=O)c1c(-c2ccccc2)c2cc(Br)ccc2c(=O)n1Cc1ccc(NC(=O)CCC(=O)O)cc1,0%
15,Cc1nc(N(C)[C@H]2CN(C(=O)CC#N)CC[C@H]2C)c2cc[nH]c2n1,0%
16,COc1cc2ncn(-c3cc(OCc4ccncc4)c(C(N)=O)s3)c2cc1OC [GSK336313],0%
17,CCC(=O)c1c(-c2ccccc2)c2cc(Cl)ccc2c(=O)n1Cc1cc(S(C)(=O)=O)n(CC(N)=O)n1,0%
18,CCS(=O)c1ccc(-c2coc3ccc(-c4nnc(C)o4)cc23)cc1 (centres unmarked),11%

row,SMILES,%Inh
1,COc1ccc(-c2cc3c(C)nc(N)nc3n([C@H]3CC[C@H](OCCO)CC3)c2=O)cn1,0%
2,CC(C)(C)c1ccc(C(=O)Nc2cn3cc(-c4ccccc4)ccc3n2)cc1,16%
3,COc1cc(Nc2nccc(N3CCC(NC(=O)C4COc5ccccc5O4)C3)n2)cc(OC)c1OC (centres unmarked) [GSK1379761],50%
4,CN1C(=O)C(Nc2ccccc2)=C(c2ccccc2)C1=O [SB-300079],26%
5,COc1ccc(-n2cnc3c(N)ncnc32)cc1 [SKF-97236],0%
6,CCc1ccc(-c2ccc3c(c2)-c2nn(C)cc2S(=O)(=O)N3C)cc1,0%
7,Cc1ccc(Oc2ccc(Nc3ncnc4cc[nH]c34)cc2C)cn1,0%
8,O=C(Nc1n[nH]c2nc(-c3ccccc3)c(Br)cc12)C1CC1 [SB-708998],0%
9,Cc1ccccc1COc1cc(-n2cnc3cc(Cl)ccc32)sc1C(N)=O [GW813349],0%
10,COc1cc(OC)cc(-c2cc3cnc(N)nc3nc2NC(=O)NC(C)(C)C)c1,0%
11,COc1cc(Nc2nccc(N3CCC(NC(=O)C(C)c4ccc(Cl)cc4)C3)n2)cc(OC)c1OC (centres unmarked) [GSK1379757],10%
12,CCCC(=O)Nc1n[nH]c2ncc(-c3cccc4ccccc34)cc12 [SB-642057],0%
13,COc1ccc(-c2coc3ccc(-c4nnc(SCc5cccc(C#N)c5)o4)cc23)cc1,3%
14,Cc1nnc(-c2ccc3ncn(-c4ccc(S(C)=O)cc4)c3c2)o1 (centres unmarked),0%
15,O=C1NC(=O)C(c2ccccc2)=C1Nc1cccc(O)c1 [SB-390534],9%
16,Nc1ncnc2c1ncn2-c1cccc2ccccc12 [SKF-97184],15%
17,COc1ccc(Nc2nccc(N3CCC(NS(=O)(=O)c4ccc(NC(C)=O)cc4)C3)n2)cc1 (centres unmarked) [GSK1379729],29%
18,COc1cc2ncn(-c3cc(OCc4ccc(S(C)(=O)=O)cc4)c(C(N)=O)s3)c2cc1OC [GW869979],51%
